From ChEMBL document CHEMBL3988442, “University of Dundee, Small-Polar-MMV Screening Library” (2021) come the findings set out here.

The target of this test is AMP-activated protein kinase, AMPK (Homo sapiens) (UniProt P54646+O43741+P54619+Q9UGJ0+Q9Y478+Q13131+Q9UGI9). Kind of test: AMP-dependent Kinase enzyme assay. An in vitro enzyme assay that detects ADP turnover that is directly proportional to AMPK activity. This uses naive AMPK that is activated during the assay with MK-8722. It counts as functional. On the set-up: scale not given: direction of the effect not stated beside the values. The note with it: 30 µM.
Turning to `CN(Cc1ncc(-c2ccccc2C(=O)O)s1)c1ncccn1`, the Percent Effect is -8.09%.
With `Cc1cnn(CC2CCN(CC(O)Cn3cccn3)CC2)c1` (stereo not given), the Percent Effect stood at 11.8%.
Under `CCCNc1ncc(CN2CCOC(Cc3cccc(F)c3)C2)cn1` (stereo not given) stands 6.84%.
For the molecule `CCCOc1cc(CNC(=O)Nc2ccccn2)ccn1`, the Percent Effect was 7.59%.
Under `Cc1nc(C)n(CC2CCCN2c2ncnc3sc(C)c(C)c23)n1` (stereo not given) stands -3.96%.
As for `O=C(NCC1CCCO1)Nc1nnc(C(F)(F)F)s1` (stereo not given), the Percent Effect was determined as 3.01%.
Then `COCCN(CC(F)F)c1cc(C(F)(F)F)nc2ncnn12`, with 3.49%; and `CC(C)(C)Oc1ccc(NCC(=O)NCc2ccco2)cc1`, with 9.8%; and `CN(CCNC(=O)Nc1cnn(C)c1)Cc1ccc(F)cc1`, with 0.603%.
Under `COc1cccc(CCC(=O)Nc2ccn(C)n2)c1OC` stands 10.3%; under `CNC(=O)COC(=O)c1cccc(-n2ccc(C(F)(F)F)n2)c1`, 5.41%; under `CN(Cc1nc2ccccc2n1C)C(=O)CCc1cscn1`, 3.49%.
For the molecule `CCOC(=O)N1CCN(C(=O)Cn2ccc3ncccc3c2=O)CC1`, the Percent Effect was -0.626%.
Take `CCc1nc(CCNc2ncccc2C#N)sc1C`: the Percent Effect is -3.24%.
Take `CN1CCC(NC(=O)c2cc(Br)cc(Cl)c2O)C1=O` (stereo not given): the Percent Effect is 11.8%.
Under `CCN1CCN(C(=O)C2CCOC2)c2ccccc21` (stereo not given) stands -4.37%; under `CC(c1nc(-c2ccccc2)no1)N1CCc2c(ncn2C2CC2)C1` (stereo not given), 10.5%.
Consider `COC(=O)C1CCN(C(=O)Cn2nc(C)nc2-c2ccccc2)CC1`, for which the Percent Effect was -7.76%.
Then `Cc1nc(CN(C)S(=O)(=O)c2ccc(F)cc2Br)no1`, with 1.76%; and `c1cc(CN2CCC[C@@H](Cn3nnc(-c4cnccn4)n3)C2)ccn1`, with 6.31%.
